Results: PubChem BioAssay AID504727 (Broad Institute, 2011)
A number with no mark means an inactive call. Active and inactive are the calls of the source.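 How the source made its calls: active means fitted half-maximal concentration AC50 at or below ten times the highest valid tested dose, with signal falling as DNA is displaced (actives reach about 34 µM in these data); inconclusive means flat fit at moderate signal loss, or poor fit quality; inactive means the rest, including signal rising instead of falling.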

experiment: acridine orange-DNA binding displacement – biochemical, fluorescence polarization, cherry-picked samples, set 2, artefact control for KSHV LANA DNA-binding inhibitor project, dose response (AID 504727); conditions: series mostly up to 35 µM; activity change, negative = DNA displacement: at the top concentration;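 on activity change, negative = DNA displacement: 0% = median of neutral control wells and -100% = mitoxantrone positive control wells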

Row | SMILES | activity change, negative = DNA displacement | AC50
1 | O=C(NCCCN1CCCC1=O)c1ccc2c(c1)ncn2C1CCCCC1 | 1.32% | –
2 | O=C(/C=N/NC(=O)c1ccc(Cl)cc1Cl)c1ccccc1 | 3.49% | –
3 | COc1ccc(Cl)cc1C(=O)NNC(=O)c1cc2ccccc2o1 | 7.26% | –
4 | COc1cc(-c2ccc(Nc3ccccc3C(=O)O)c(OC)c2)ccc1Nc1ccccc1C(=O)O | 4.89% | –
5 | CC(C)(C)n1nnnc1C(c1cccnc1)N(Cc1ccccc1)Cc1ccco1 (stereo not drawn) | – | 202 nM (active)
6 | COc1ccc(C(=O)c2ccsc2N)cc1 | 3.64% | –
7 | COc1ccc(C2(CNC(=O)CCC(=O)O)CCCC2)cc1OC | -1.24% | –
8 | O=C1C(=Cc2ccco2)CCC1=Cc1ccco1 | 2.6% | –
9 | CC(=O)N/C(=N\OCc1ccc(Br)cc1)c1nonc1NC(C)=O | 3.71% | –
10 | COc1ccc(-c2nc(C(=O)O)cs2)cc1OC | 3.6% | –
11 | N=c1ccn(Cc2ccc(Cl)cc2)cc1 | 5.76% | –
12 | COc1cccc2c1C(=O)c1c(O)c3c(c(O)c1C2=O)C[C@](O)(C(C)=O)C[C@H]3O[C@@H]1C[C@@H](N)[C@@H](O)[C@@H](C)O1 | – | 2980 nM (active)
13 | COC(=O)\C(C(C)=O)=C(/C=C/C=C/C=C/N(C)C)N(C)C | 56.7% | –
14 | O=C(O)c1ccccc1NS(=O)(=O)c1ccc(N/N=C/c2ccc(O)c(O)c2)c([N+](=O)[O-])c1 | 2.24% | –
15 | CC(C)[C@H](NC(=O)c1ccccc1F)C(=O)NC1CCCCCCC1 | 4.11% | –
16 | Oc1ccc2ccc3cccc[n+]3c2c1 | – | 1420 nM (active)
17 | O=[N+]([O-])c1cccc(CSc2nc3ccccc3[nH]2)c1 | -1.64% | –
18 | Nc1ccc2nc3c(=O)n(C4CCCCC4)c(=O)[nH]c3nc2c1 | – | 3190 nM (active)
19 | CCn1c(=O)c(C(=O)NCCN2CCCCC2)c(O)c2ccccc21 | -3.28% | –

Row | SMILES | activity change, negative = DNA displacement | AC50
20 | CC(/C=C1\SC(=S)N(CCCC(=O)Nc2ccc(C(=O)O)cc2)C1=O)=C\c1ccccc1 | 6.23% | –
21 | CCCc1nnc(NC(=O)CCC(=O)NCc2ccc(OC)cc2)s1 | 0.474% | –
22 | COc1[nH]c(/N=C/c2ccccc2)c(C#N)c1C#N | -1.88% | –
23 | CC(C(=O)Nc1ccc(C(=O)O)c(O)c1)N1C(=O)/C(=C\c2ccco2)SC1=S (stereo not drawn) | 4.47% | –
24 | CCOC(=O)[C@H]1[C@H]2COc3cc(OC)ccc3[C@@H]2N2C(=O)CN(Cc3ccc(OC)cc3)C(=O)[C@@]12C | -0.624% | –
25 | COc1ccc(CCNC(=O)CCCNC(=O)Cn2cnc3sc(C)c(C)c3c2=O)cc1OC | 4.76% | –
26 | CCn1c(SCc2nc3sc(C(=O)O)c(C)c3c(=O)[nH]2)nc2ccccc21 | -11% | –
27 | CC(C)(C)OC(=O)C[C@@H]1C/C=C\C[C@H](CC(=O)N(CCO)Cc2ccccc2)C(=O)N[C@@H](c2ccccc2)COC1=O | -2.7% | –
28 | Cc1cc(Cl)ccc1N1C(=O)CC(NNC(=O)c2cccnc2)C1=O (stereo not drawn) | 4.24% | –
29 | CCN(CC)C(=O)C1c2ccccc2Oc2ccccc21 | -1.95% | –
30 | Cc1cc(C)nc(SCC(=O)N/N=C/c2cc(C)n(-c3ccccc3C)c2C)n1 | -4.94% | –
31 | Cc1cc(C)n(CC(=O)NNC(=O)CC(C)c2ccccc2)n1 (stereo not drawn) | 2.41% | –
32 | Cc1cc(C(F)(F)F)c2c(N)c(C(=O)Nc3cc(C)on3)sc2n1 | -2.86% | –
33 | COc1ccccc1N1CCN(S(=O)(=O)c2c(C)[nH]c(C)c2C(=O)N2CCCC2)CC1 | 2.06% | –
34 | Cc1ccc(NC(=O)CN2C(=O)N/C(=C/c3cc(C)n(-c4ccc(C(=O)O)cc4)c3C)C2=O)cc1 | 5.76% | –
35 | CCOc1ccc(S(=O)(=O)N(C)c2ccc(OCC(=O)NC3=NCCS3)cc2)cc1 | -1.93% | –
36 | CN(C)S(=O)(=O)c1cccc(N2C(=O)CC3(CCCCC3)CC2=O)c1 | 3.65% | –
37 | Nc1ccc(-c2nc3ccc(C(=O)O)cc3s2)cc1 | 0.547% | –
38 | O=C(O)/C(=C\c1cccs1)Sc1nnc(-c2ccc(F)cc2)o1 | 3.86% | –
